Screens as filed in PubChem.
Only some compounds are listed: those with a hit (about 8% of all), similar ones and a draw of the others.
Gal4-VP16 FLuc = VP16 counterscreen qHTS for inhibitors of ROR gamma transcriptional activity; AID 2546, 2010; Drosophila S2 Gal4-VP16 UAS-luciferase, luminescence, 20 h; Potency, µM (top dose mostly 53.6 µM), for inactives: top-dose activity, negative = inhibition, actives largely listed as inhibitors; 310,000 compounds, 3.5% hits;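 also: Gal4-VP16 expression switched on by copper sulfate through the metallothionein promoter; potency is read from the fitted curve at half-maximal effect; nearly all actives have a fitted effect of over 50% in size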
Coupling enz = qHTS Assay for Inhibitors of Fructose-1,6-bisphosphate Aldolase from Giardia Lamblia: Coupling assay counterscreen; activity change, negative = inhibition, % at 58.2 µM, hits read low; 290,000 compounds, 0.67% hits; AID 2472, 2010; coupling enzyme system counterscreen, AmpLite Red fluorescence; in the data active = activity change below about -30%
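Fluorescence at 525 nm excitation and 598 nm emission measured inhibition of the coupled detection system without aldolase. Compounds (at 57.5 uM final) were preincubated 10 min at room temperature with coupling enzyme reagent before a 20 min substrate/AmpLite Red step.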
ELG1 repair inh = qHTS screen for small molecules that inhibit ELG1-dependent DNA repair in human embryonic kidney (HEK293T) cells expressing luciferase-tagged ELG1; HEK293T ELG1-luciferase reporter, luminescence, 16 h; DNA damage induced by 5-fluorouridine; Potency, µM (series often up to 46.1 µM), for the others: at the top dose activity change, negative = inhibition, actives largely listed as inhibitors; 330,000 compounds, 2.3% hits; also: potency is read from the fitted curve at half-maximal effect; nearly all actives have a fitted effect of over 55% in size
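In this reporter screen, reduction of luminescence relative to DMSO vehicle indicated activity. Compounds and 5-fluorouridine were added together to 2,000 cells per well, incubated for 16 hr at 37 °C, then developed with ONE-Glo.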
TSHR antagonist = Antagonists of the Thyroid Stimulating Hormone Receptor: HTS campaign; 330,000 compounds, 0.2% hits; activity change, negative = inhibition, % at 11.5 µM; TSHR-expressing cells, TSH-stimulated cAMP HTRF, 2 h; hits give low values; Thyrotropin receptor (Homo sapiens), P16473;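 active = activity change below a set negative limit, meaning inhibition stronger than a set level, cut at about -70% in these data; inconclusive = activity change between two set negative limits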
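Competitive HTRF cAMP read-out (cryptate anti-cAMP antibody, cAMP-d2; 30 min, room temperature) in freshly harvested TSHR cells. Compounds added before TSH at EC80 (4nM final), followed by 2 hours' incubation at 37 deg C.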
RORgamma inh = qHTS for inhibitors of ROR gamma transcriptional activity | Drosophila S2 Gal4-RORgamma UAS-luciferase reporter, 20 h | Potency, µM (series often up to 53.6 µM), without a hit: at the top dose activity change, negative = inhibition, hits mostly inhibitors | 310,000 compounds, 5.4% hits | AID 2551, 2010; also: potency is read from the fitted curve at half-maximal effect; nearly all actives have a fitted effect of over 60% in size
Target sequence (P51450 whole entry, looked up, the tested form may be a part): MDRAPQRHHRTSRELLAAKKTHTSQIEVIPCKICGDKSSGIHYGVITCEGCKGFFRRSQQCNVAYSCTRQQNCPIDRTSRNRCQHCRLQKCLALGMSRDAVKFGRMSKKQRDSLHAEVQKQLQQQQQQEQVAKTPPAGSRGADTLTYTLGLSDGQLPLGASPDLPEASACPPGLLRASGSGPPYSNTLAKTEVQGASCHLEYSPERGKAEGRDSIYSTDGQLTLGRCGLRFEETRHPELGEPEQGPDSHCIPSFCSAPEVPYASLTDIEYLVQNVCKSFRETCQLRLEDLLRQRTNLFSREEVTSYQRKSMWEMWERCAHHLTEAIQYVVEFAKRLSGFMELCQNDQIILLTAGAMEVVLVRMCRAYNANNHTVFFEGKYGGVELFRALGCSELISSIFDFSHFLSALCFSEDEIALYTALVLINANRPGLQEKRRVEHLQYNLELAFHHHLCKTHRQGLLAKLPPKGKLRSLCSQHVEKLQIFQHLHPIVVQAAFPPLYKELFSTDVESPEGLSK
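Drosophila Schneider cells stably carrying a metallothionein-driven Gal4 DBD–ROR gamma fusion and a UAS-Photinus luciferase reporter were exposed to compound for 1 hr, then induced with copper sulfate (700 uM final) for 20 hr at ambient temperature before luminescence reading.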
An asterisk follows results filed as active; u = inconclusive; x = not tested or not shown; [ ] = another dose, or the depositor's remark. Unless noted, calls follow the shape of the dose curve; as a rule, active = well fitted curve in the direction sought with a large enough effect; inconclusive = small, poorly fitted or top-dose-only effect, or another doubt; inactive = no such curve, though single readings can be large; an effect the other way counts as inactive or inconclusive. % is scaled to controls: 0 for no effect and ±100 for the full control effect.

SMILES	Gal4-VP16 FLuc	Coupling enz	ELG1 repair inh	TSHR antagonist	RORgamma inh
CCOC(=S)SSC(=S)OCC	0%	x	x	x	11%
COc1cccc(Cn2c(NCc3cccnc3)nc3c2c(=O)n(C)c(=O)n3C)c1	u	x	u	11	u
CC(=O)Nc1ccc(NC(=O)CSc2ccc3nnc(-c4ccccn4)n3n2)cc1	0%	x	27%	18	-11%
O=C(C[C@H]1C[C@H](C(=O)N2CCCCC2)[C@@]2(CCc3ccccc3)c3[nH]c4ccc(Cl)cc4c3CCN2C1=O)NCc1cccc(C(F)(F)F)c1	x	x	u	-3	x
O=S(=O)(/N=C(/c1ccccc1)N1CCOCC1)c1ccc(F)cc1	-17%	4	u	22	-19%
c1ccc2c(c1)CCN(c1nc3cc4c(cc3s1)OCCO4)C2	-10%	-38*	u	u	-3%
Cc1cc(O)c(C(C)C)cc1Cl	-13%	-3	x	x	20%
CCc1cc(Br)ccc1NC(=S)NCCc1ccccc1	6.3µM*	x	u	31	5µM*
CCCC(=O)NNc1c2ccccc2nc2ccccc12	-35%	2	3%	-17	8%[10 µM]
FC(F)(F)c1cccc(NC(=S)NCc2ccccc2)c1	13µM*	-2	-3%	-11	4.5µM*
Oc1c(/C=N/Nc2cccc3cccnc23)ccc2ccccc12	u	-6	u	-2	13µM*
c1cc(Nc2cccc3nccnc23)c2nccnc2c1	1.1µM*	0	8%	3	0.28µM*
COc1ccc(N2CCN(C(CNC(=O)C(=O)NCc3ccc4c(c3)OCO4)c3ccco3)CC2)cc1 (stereo unspecified)	-10%	0	7.3µM*	-47	1%
Cc1ccc(-n2[nH]c(C)c(/C=N/Nc3ccc([N+](=O)[O-])cc3[N+](=O)[O-])c2=O)cc1C	u	13	10µM*	u	-4%[10 µM]
CC1CCC(n2c(=S)[nH]c3ccccc3c2=O)CC1 (stereo unspecified)	1µM*	-1	u	-8	0.2µM*
S=C(NCCSCc1ccc(Cl)cc1)Nc1ccccc1	11µM*	1	-8%	0	2.5µM*
COc1ccc2c(C)cc(Sc3nnnn3-c3ccccc3)nc2c1	-8%	-10	26µM*	-4	1%
CN(C)c1nc(NCc2ccccc2)nc(N/N=C/c2ccc3c(c2)OCO3)n1	u	0	u	-4	7.9µM*
COc1ccc(C2=NOC(Cn3nc(C(=O)NCc4cccs4)cc3-c3ccccc3)C2)cc1 (stereo unspecified)	x	x	u	6	x
COC(=O)CN(C)C(=O)c1cccc(OC2CCN(S(=O)(=O)N(C)C)CC2)c1	-8%	5	-5%	-12	6%
COc1ccccc1C(=O)NC(=O)COC(=O)c1cc[n+]([O-])cc1	x	x	-2%	-3	x
O=C(NCCN1CCOCC1)NC1(C(F)(F)F)Oc2ccc(Cl)cc2O1 (stereo unspecified)	u	-1	-20%	2	0.32µM*
CCOc1ccc(-c2nc(S(=O)(=O)c3ccccc3)c(NC)o2)cc1	0%	x	0%	18	-3%
COc1ccc(CNC(=O)c2nc(S(=O)(=O)Cc3ccccc3)ncc2Cl)cc1	3.5µM*	x	u	-38	5.6µM*
O=C(CNC(=O)c1ccc(F)cc1)N/N=C/c1cc(Br)ccc1OC(=O)/C=C/c1ccco1	u	-4	u	1	5µM*
SMILES	Gal4-VP16 FLuc	Coupling enz	ELG1 repair inh	TSHR antagonist	RORgamma inh
CC1(C)CCCC2(C)C3C(O)CC2(C)C(O)C31 (stereo unspecified)	-10%	1	x	x	-5%
CCCOc1ccc(N2C(=O)CC(N3CCN(c4ccc([N+](=O)[O-])cc4)CC3)C2=O)cc1 (stereo unspecified)	u	0	2.1µM*	-14	u
Cc1[nH]nc2c1C(C1CC=CCC1)C(C#N)=C(N)O2 (stereo unspecified)	11µM*	1	-3%	-14	6.3µM*
CCOC(=O)C1=C(C)C(c2ccccc2)NC(=S)N1 (stereo unspecified)	u	5	-3%	-3	7.1µM*
NC(=S)N/N=C/c1ccc(Br)o1	u	-4	1%	-14	3.5µM*
COc1cccc(NC(=O)C(=O)N/N=C(\C)CC(=O)Nc2ccc(NC(C)=O)cc2)c1	2%	-1	u	3	13%
Cc1ccc(S(=O)(=O)N(C)c2ccc(OC(=O)c3cc(=O)[nH]c4ccccc34)cc2)cc1	x	x	6%	2	x
COc1ccc(NC(=O)N2CC3(CCN(S(C)(=O)=O)CC3)C2)cc1	9%	1	x	x	16%
O=C(N/N=C\c1cc(Br)c(Br)o1)c1cncc(Br)c1	2µM*	1	-14%	9	1.4µM*
Cc1cccc(NC(=S)N(Cc2ccco2)C(C)c2cccs2)c1 (stereo unspecified)	u	2	u	-4	14µM*
Cc1ccc(S(=O)(=O)N(C)C)cc1NC(=S)NCCc1ccccn1	-12%	0	u	13	0%
O=C(/C=C/c1cccnc1)/C=C/c1cccnc1	5µM*	-1	u	-9	5µM*
CC(=O)c1cc2c(cc1NS(=O)(=O)c1ccccc1Br)OCO2	-6%	0	-8%	-30	33%
O=C(N/N=C/c1ccco1)c1cc([N+](=O)[O-])cc([N+](=O)[O-])c1	10µM*	9	1%	2	5.6µM*
CC(C)Cn1c(N)c(C(=O)COC(=O)c2cccc(Cl)c2)c(=O)n(C)c1=O	-7%	6	21µM*	-6	21%
O=C(/C=C/c1ccccc1Cl)Nc1ccc2c(c1)C(=O)NC2=O	-10%	4	-10%	-17	-27%
Oc1ccccc1/C=N/NC(=S)NC1CC2C=CC1C2 (stereo unspecified)	5µM*	4	u	7	3.2µM*
O=C(OCc1cnc(Cl)s1)c1ccccc1Cl	1%	-3	14%	-4	28%
Cn1ncc(Cl)c1C(=O)N/N=C/c1cccc(OC2CSC2)c1	1%	-40*	-13%	-2	-67%
O=C(c1ccc(NS(=O)(=O)c2ccc(F)cc2)cc1)N1CCCCC1	x	x	10%	-7	x
CCN(CC)C(=O)CN1CCN(Cc2ccc3c(c2)OCO3)CC1	-18%	8	3%	-1	-4%
C[C@H]1O[C@@H](n2cnc3c(N)ncnc32)C[C@@H]1OP(=O)(O)OP(=O)(O)OP(=O)(O)O	4%	5	x	x	-15%
